The campaign covered roughly 1,000 compounds. About 230 (23%) were called active. Roughly 1% stayed inconclusive and do not appear here. This is one part of the list. Results with a measured potency or affinity are listed apart. Unmarked numbers belong to inactive results. The rule behind the calls is not given here.
biological target: Long-chain-fatty-acid--AMP ligase FadD28 (Mycobacterium tuberculosis (strain ATCC 25618 / H37Rv)) (UniProt P9WQ59); test: inhibitors of FadD28 bisubstrate probe binding, dose response, biochemical, fluorescence polarization, cherry-pick (AID 624273); details: series mostly up to 50 µM; activity change, negative = inhibition: at the top concentration
Sequence (P9WQ59 whole entry, looked up): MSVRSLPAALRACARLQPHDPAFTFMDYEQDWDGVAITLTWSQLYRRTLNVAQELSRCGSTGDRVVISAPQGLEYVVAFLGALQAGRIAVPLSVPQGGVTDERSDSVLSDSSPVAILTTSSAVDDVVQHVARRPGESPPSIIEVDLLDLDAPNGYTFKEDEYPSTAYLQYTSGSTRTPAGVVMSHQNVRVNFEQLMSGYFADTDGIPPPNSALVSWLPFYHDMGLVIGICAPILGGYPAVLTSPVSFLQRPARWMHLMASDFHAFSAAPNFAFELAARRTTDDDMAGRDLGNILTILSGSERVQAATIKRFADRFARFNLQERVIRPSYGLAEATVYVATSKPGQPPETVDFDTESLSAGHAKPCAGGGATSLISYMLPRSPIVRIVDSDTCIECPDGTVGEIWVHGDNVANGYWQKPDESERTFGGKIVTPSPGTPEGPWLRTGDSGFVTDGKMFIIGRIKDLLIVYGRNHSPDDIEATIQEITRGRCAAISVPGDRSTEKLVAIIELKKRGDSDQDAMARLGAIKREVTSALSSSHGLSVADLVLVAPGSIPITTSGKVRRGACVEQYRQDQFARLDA

Structure (SMILES)	activity change, negative = inhibition
Cc1ccc(-n2cc(CNC(C)Cn3cncn3)c(-c3ccc(F)cc3)n2)cc1 (configuration not stated)	1.98%
Cc1cccc(CN2C(=O)N/C(=C/c3cc(C)n(-c4cc(C)ccn4)c3C)C2=O)c1	-9.35%
O=C(O)CCC(=O)NC1CCCCC1	-7.09%
COc1ccc(NC(=O)CSc2n[nH]c(-c3ccco3)n2)cc1	-9.4%
O=C1C(=O)c2cccnc2-c2ncccc21	1.68%
CC(=O)C1C(c2cccc([N+](=O)[O-])c2)C2C(C)=NN=C2CC1(C)O (configuration not stated)	-4.31%
COc1ccc(N2CCN(S(=O)(=O)c3ccc(-c4cc(C)no4)s3)CC2)cc1	-3.6%
COc1ccc(/C=N/N(Cc2ccccc2)c2ccccc2)cc1O	-11.5%
Cc1ccc(S(=O)(=O)N2CCC(C(=O)NCCCN3CCOCC3)CC2)cc1C	-6.5%
COc1cc(/C=C2\SC(=S)N(NC(=O)c3ccc(O)cc3)C2=O)ccc1O	2.07%
C=CCn1c(-c2cccn(Cc3ccc(Cl)cc3)c2=O)n[nH]c1=S	-6.45%
O=C(O)c1ccc(N2CC3CC(C2)c2cccc(=O)n2C3)c(NS(=O)(=O)c2cccc(C(F)(F)F)c2)c1 (configuration not stated)	-1.38%
CN(C(=O)c1ccc(NC(=O)Cc2cccc(NC(=O)C3CCCN(C(=O)c4ccccc4)C3)c2)cc1)C1CC1 (configuration not stated)	-1.13%
COc1ccc(N2CCN(C(CNC(=O)COc3ccccc3)c3ccco3)CC2)cc1 (configuration not stated)	-5.99%
O=C(c1ccc(=O)[nH]n1)N1CCN(S(=O)(=O)c2cccc(F)c2)CC1	-3.38%
O=C(N/C(=C/c1ccc(Br)cc1)C(=O)N1CCCC1)c1ccccc1F	0.325%
FC(F)(F)c1cnc(C(c2ccccn2)c2ncn[nH]2)c(Cl)c1 (configuration not stated)	-1.87%
COc1cc2c3c(c1)/C(=C1/SC(NC(C)=O)=NC1=O)C(=O)N3C(C)(C)C=C2C	-7.72%
Cc1ccc(NC(=O)C2CC(=O)N(c3ccc4c5c(cccc35)CC4)C2)cc1 (configuration not stated)	-3.61%
CCc1ccc(CN(C)Cc2nc(Cc3cccc(C(F)(F)F)c3)no2)nc1	-6.49%
CCn1c(C)c(C)c2cc(C(=O)N3CCCC3)ccc21	-7.83%
COc1ccc(C(=O)NCC(=O)OCC(=O)NCc2cccs2)cc1	-4.01%
CCc1ccccc1OCC(=O)Nc1ccc(S(N)(=O)=O)cc1	-6.55%
Cn1cc(S(=O)(=O)N2CCCC2)cc1C(=O)NCCc1ccccc1	-3.16%
COc1ccc(CSCC(=O)Nc2ccc(S(=O)(=O)N3CCCCCC3)cc2)cc1	-11.3%
COc1cccc(OC)c1OCCN(C)C	-5.82%

Structure (SMILES)	activity change, negative = inhibition
COc1cccc(CCNCc2ccc(SC)cc2)c1	-2.97%
O=C(NCc1cccnc1)c1cc(-c2ccccc2)on1	-4.29%
CCOc1ccc(S(=O)(=O)N2CCN(C(=S)NCC3CCCO3)CC2)cc1 (configuration not stated)	0.383%
Cc1cccc2sc(NNC(=O)c3ccc(S(=O)(=O)N4CCCC(C)C4)cc3)nc12 (configuration not stated)	-12.8%
CN(C)/C=C/C(=O)c1ccc([N+](=O)[O-])c(CS(=O)(=O)c2ccc(Cl)cc2)c1	-7.3%
Cc1cc(C)cc(N(C(=O)C(F)(F)F)C(C(=O)NC2CCCCC2)c2cccs2)c1 (configuration not stated)	-6.68%
Cc1ccc(C)c(C(=O)CN2C(=O)C(=O)N(C3CCCC3)C2=O)c1	-9.13%
CCc1cccc2c(C(=O)CN3C(=O)NC4(CCCCC4)C3=O)c[nH]c12	7.34%
O=c1oc2c(CN3CCOCC3)c(O)c(Cl)cc2c2c1CCCC2	-3.73%
CCCCCCCCSc1nnc(CSc2nc3nc(C)cc(C)n3n2)o1	-7.29%
CCc1ccccc1Nc1nc(-c2cccnc2)cs1	-0.984%
CC1CCCCN1C(=O)CCS(=O)(=O)c1cccc2nonc12 (configuration not stated)	-2.59%
CSc1ccc(NC(=O)Nc2ccc(C(=O)NCC(=O)O)cc2)cc1	-4.74%
CCCCCCCCCCCCCCCC(=O)Nc1ccn(C2OC(CO)C(O)C2O)c(=O)n1 (configuration not stated)	-11.5%
COc1ccc(-c2noc(CNC(=O)c3ccc4c(c3)OCO4)n2)cc1	-5.61%
O=[N+]([O-])c1cc(C(F)(F)F)ccc1NCCc1c[nH]c2ccc(O)cc12	-25.5%
O=C(C(=O)N1CCCCCC1)c1c[nH]c2ccccc12	-3.43%
Nc1cc(OC(=O)c2ccc(F)cc2)nn1S(=O)(=O)c1ccccc1	-8.44%
COc1ccc(C2C(C#N)=C(N)N(c3ccccc3)C3=C2C(=O)CCC3)cc1Cn1cc([N+](=O)[O-])cn1 (configuration not stated)	-2.41%
COc1cc(/C=C2\SC(=S)N(NC(=O)c3ccccc3O)C2=O)ccc1O	-2.04%
Cc1ccn2c(CNCCn3cccn3)c(C(=O)N3CCCCCC3)nc2c1	-3.76%
COc1cc2cncc(Cc3ccc(Cl)cc3)c2cc1OC	21.4%
CC1(C)CC(=O)C(C(c2ccncc2)C2C(=O)CC(C)(C)CC2=O)C(=O)C1	-5.11%
CN1CCN(CCCN2c3ccccc3Sc3ccc(Cl)cc32)CC1	-5.81%
O=C(CSc1nncn1-c1cccnc1)N1CCOCC1	-0.342%
CN(Cc1cccc([N+](=O)[O-])c1)Cc1cccc2ccccc12	-2.3%

— PubChem BioAssay AID624273 (Broad Institute, 2012)
